In the library only some 1.2% were active in any assay of this set; here they are far more common.
Statin myotox sup: suppressors of simvastatin-induced myotoxicity in C2C12 myotubes; AID 602340; actives 0.78% (n = 330,000); ATP luminescence, 48 h; scaled: DMSO 0, geranylgeraniol control 100; rescue of ATP level, % at 7.49 µM;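 active means mean ATP rescue above about 67%, or every replicate alone reaching that limit, limit read from the data, passing the limit was not always enough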;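 further: myotubes were challenged with 10 µM simvastatin during compound exposure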
NSD2 inh: blocks human histone methyltransferase NSD2 | O96028 | NSD2 peptide methylation, AlphaScreen, 120 min | inhibition, % at 12.5 µM | actives 0.54% (n = 310,000); in the data active means inhibition above about 50%
PglD DTNB: blocks C. jejuni PglD acetyltransferase activity | actives 0.098% (n = 360,000) | AID 602405 | purified PglD enzyme, DTNB colorimetric CoA detection | inhibition, % at 12.5 µM; in the data active means inhibition above about 16%, passing the limit was not always enough
miR122 inh: blocks miR-122 activity in Huh7 sensor cells; activation (reporter increase), % at 12.5 µM; actives 0.3% (n = 340,000); Huh7 miR-122 Renilla luciferase sensor, 48 h; neutral wells = 0, positive control = 100; AID 602342;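 active means mean replicate activation score at least 90 and every replicate individually at or above 90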;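 further: higher luciferase means less miR-122 activity so hits act as miR-122 inhibitors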
Starred values were filed as active, the others as inactive; x = no result shown; [ ] = dose if it differs, or a comment.

SMILES	Statin myotox sup	NSD2 inh	PglD DTNB	miR122 inh
Cc1ccc(-c2nnc(OCCN3CCOCC3)c3ccccc23)cc1	111.4*	2.1	0.7	-4.9
Brc1ccc(-c2nn3c(Cc4ccccc4)nnc3s2)o1	71.8*	-1.2	3.0	4.2
C[C@@H]1CN([C@@H](C)CO)C(=O)c2cc(NC(=O)Nc3ccccc3)ccc2O[C@@H]1CN(C)Cc1ccc(Cl)c(Cl)c1	x	x	x	-4.6[16.7 µM]
COc1ccc(S(=O)(=O)NC2CC3CCC2C3)cc1Br (configuration not stated)	4.3	-2.7	-1.3	83.7
O=C(O)C1CCCN(S(=O)(=O)c2ccc(F)cc2)C1 (configuration not stated)	x	-1.8	9.8	3.7
Cc1ccc(S(=O)(=O)NC(CC(=O)N2CCOCC2)c2ccco2)cc1 (configuration not stated)	7.1	0.0	3.0	15.7
CC(=O)N1CCSc2ccc(S(=O)(=O)NCCc3ccc(C)cc3)cc21	0.1	-0.2	5.2	86.2
CN1C(=O)c2cc(NC(=O)NCc3ccccc3)ccc2OC[C@@H]2O[C@@H](CC(=O)NCC3CCCCC3)CC[C@@H]21	56.2	x	2.2	120.0*[16.7 µM]
O=C(OCCOc1ccc(Br)cc1)c1cnccn1	117.1*	0.2	-3.3	1.6
Cc1noc(C)c1S(=O)(=O)Nc1ccc2c(c1)CC(=O)N([C@H](C)CO)C[C@@H](C)[C@@H](CN(C)Cc1ccc(-c3ccccc3)cc1)O2	98.0*	x	x	4.6[16.7 µM]
O=C(Cc1ccccc1[N+](=O)[O-])Nc1nccs1	x	3.7	-1.7	1.8
COc1cc(NC(=O)c2ccccc2)c(OC)cc1Cl	130.3*	-5.5	-0.8	2.1
CC[n+]1c(/C=C/N(C)c2ccccc2)oc2ccc(F)cc21	x	7.8	-0.3	335.5*
C[C@@H]1CN([C@H](C)CO)C(=O)c2cc(NS(=O)(=O)c3ccccc3)ccc2O[C@@H](C)CCCCO[C@@H]1CN(C)S(=O)(=O)c1cn(C)cn1	x	x	1.3	-1.7[16.7 µM]
CCOc1ccccc1CNS(=O)(=O)c1cc(-c2cc(C)no2)ccc1OC	-1.9	-3.1	-5.0	52.6
CN(C)/C=C/C(=O)c1ccc(N2CCN(c3ncc(C(F)(F)F)cc3Cl)CC2)cc1	133.6*	0.3	1.2	5.7
Cc1nc2ccc(S(=O)(=O)NCC(=O)N3CCCC(C)C3)cc2s1 (configuration not stated)	105.6*	-5.1	4.7	0.8
Cc1ccc(NS(=O)(=O)c2ccc(-c3ccc(=O)[nH]n3)o2)cc1Cl	137.3*	1.2	1.2	15.1
Cc1ccccc1NC(=O)Nc1ccc2c(c1)C(=O)N(C)[C@H]1CC[C@H](CC(=O)NCC3CC3)O[C@H]1CO2	24.5	x	-0.2	227.8*[16.7 µM]
CCOC(=O)NC(=O)/C(N=Nc1ccc(C(F)(F)F)cc1)=C(\C)O	98.8*	-2.8	-1.2	10.9
COC(=O)c1sc(S(=O)(=O)Nc2ccc3cn[nH]c3c2)c(C(=O)OC)c1C	117.2*	-0.8	-5.9	27.7
CCN(CC)CCOc1nnc(-c2ccc(C)cc2)c2ccccc12	7.3	15.8	-9.7	-9.4
Nc1ccc2oc(-c3cccc4ccccc34)nc2c1	88.6*	-2.9	-3.2	10.3
CC(C)c1cn(CC[C@H]2CC[C@H](NC(=O)Nc3cc(Cl)cc(Cl)c3)[C@H](CO)O2)nn1	-11.3	x	-0.8	10.4[16.7 µM]
CCC(=O)N1[C@H](CO)[C@@H](c2ccc(C3=CCCC3)cc2)[C@H]1CNC(=O)CN(C)C	0.1	x	0.0	14.3[16.7 µM]
SMILES	Statin myotox sup	NSD2 inh	PglD DTNB	miR122 inh
O=C(CC(c1ccccc1)c1ccco1)N1CCOCC1 (configuration not stated)	128.4*	0.5	-1.9	6.6
CCOC(=O)c1sc(NCC2CCCO2)nc1C (configuration not stated)	113.2*	-1.1	1.2	-3.2
Cc1ccc(NC(=O)Cc2cn(C)c3ccccc23)cc1F	11.4	3.8	-0.6	321.4*
CCNS(=O)(=O)c1cc(Br)ccc1OC	-1.2	-1.5	2.5	248.5*
COc1ccc(N(C(=O)Cn2nnc3ccccc32)C(C(=O)NCc2ccco2)c2cccnc2)cc1 (configuration not stated)	80.8*	-1.2	-2.4	-2.0
COc1ccc(-c2csc3ncnc(N4CCN(S(=O)(=O)c5cccc(C(F)(F)F)c5)CC4)c23)cc1	x	0.0	x	x
CCc1c(C(=O)NCc2ccccc2Cl)[nH]c(C)c1C(C)=O	28.5	8.8	-2.1	118.3*
Cc1ccc(S(=O)(=O)N(C)C[C@@H]2Oc3ccc(NS(C)(=O)=O)cc3CC(=O)N([C@H](C)CO)C[C@H]2C)cc1	-23.6	x	2.5	-1.4[16.7 µM]
